Screening data (PubChem BioAssay)
RORgamma inh = qHTS for inhibitors of ROR gamma transcriptional activity; Nuclear receptor ROR-gamma (Mus musculus), P51450; Drosophila S2 Gal4-RORgamma UAS-luciferase reporter, 20 h; Potency, µM (doses to about 53.6 µM), for inactives: top-dose activity change, negative = inhibition, most hits filed as inhibitors; hit rate 5.4% among 310,000; AID 2551, 2010; note: % is set by controls: 0 for no effect and ±100 for the full control effect; nearly all actives have a fitted effect of over 60% in size
Target sequence (P51450 whole entry, looked up, the tested form may be a part): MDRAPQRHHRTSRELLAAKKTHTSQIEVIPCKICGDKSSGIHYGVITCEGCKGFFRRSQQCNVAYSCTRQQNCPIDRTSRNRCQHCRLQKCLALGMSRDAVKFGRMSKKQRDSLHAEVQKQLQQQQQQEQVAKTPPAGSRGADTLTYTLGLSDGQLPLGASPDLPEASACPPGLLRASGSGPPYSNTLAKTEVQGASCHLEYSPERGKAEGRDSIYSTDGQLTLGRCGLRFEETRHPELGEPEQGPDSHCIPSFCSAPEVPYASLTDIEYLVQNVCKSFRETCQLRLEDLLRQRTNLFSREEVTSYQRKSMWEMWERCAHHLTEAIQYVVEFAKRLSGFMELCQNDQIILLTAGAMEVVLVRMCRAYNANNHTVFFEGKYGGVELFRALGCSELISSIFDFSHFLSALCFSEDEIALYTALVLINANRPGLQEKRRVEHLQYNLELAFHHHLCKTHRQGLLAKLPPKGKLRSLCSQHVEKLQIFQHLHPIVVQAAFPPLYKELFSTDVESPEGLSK
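Drosophila S2 cells stably expressing Gal4-DBD/mouse RORγ fusion under metallothionein promoter plus UAS-luciferase; compound 1 h, then 700 uM CuSO4 induction for 20 h at ambient temperature; inhibition read as reduced luminescence.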
Gal4-VP16 FLuc = VP16 counterscreen qHTS for inhibitors of ROR gamma transcriptional activity; Drosophila S2 Gal4-VP16 UAS-luciferase, luminescence, 20 h; Potency, µM (top dose mostly 53.6 µM), without a hit: top-dose activity, negative = inhibition, actives largely listed as inhibitors; hit rate 3.5% among 310,000;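 note: Gal4-VP16 expression switched on by copper sulfate through the metallothionein promoter; % is set by controls: 0 for no effect and ±100 for the full control effect; nearly all actives have a fitted effect of over 50% in size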
PINK1 modulator = A Quantitative High throughput Screen to Identify Chemical Modulators of PINK1 Expression; PINK1 immunofluorescence, high-content cytometry, 24 h; hit rate 0.2% among 410,000; Potency, µM (series often up to 76.6 µM), inactives show top-dose activation (PINK1 increase), most hits filed as activators; AID 624263, 2012; active = well fitted activation curve with a large enough effect; inconclusive = small, poorly fitted or top-dose-only effect; cell line not stated here; note: % of control where 0% means no effect; nearly all actives have a fitted effect of over 65% in size
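Decision-based qHTS: stable cells, 24 h exposure to five compound concentrations, CCCP as control. Fixed cells stained for PINK1 plus nuclear, mitochondrial and cell markers, cytometer read.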
ClpP mod = qHTS Assay for Activators of ClpP; purified B. subtilis ClpP, FRET peptide cleavage, 20 min; AID 651965, 2013; Potency, µM (top dose mostly 57.5 µM), without a hit: at the highest dose activity change, negative = active; hit rate 1.9% among 340,000; active = well fitted falling curve with a large enough effect; inconclusive = small, poorly fitted or top-dose-only effect; inactive = no such curve, though single readings can be large or run the other way; note: the source files actives as falling curves though it sought activators and does not explain the sign; nearly all actives have a fitted effect of over 65% in size
Target sequence (P80244 whole entry, looked up): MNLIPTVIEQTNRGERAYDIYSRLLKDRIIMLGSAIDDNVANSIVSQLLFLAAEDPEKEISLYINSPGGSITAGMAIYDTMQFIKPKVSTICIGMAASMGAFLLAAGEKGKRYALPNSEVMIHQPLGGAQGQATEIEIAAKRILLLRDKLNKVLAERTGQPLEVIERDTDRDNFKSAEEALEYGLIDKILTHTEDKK
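FRET quenching reversal measured ClpP activation: 10 microg/mL B. subtilis ClpP at pH 8 with the FRET-FV decapeptide, read at 430 nm after 320 nm excitation. The 20-min minus 0-min signal was scaled between DMSO/no-enzyme wells and ADEP (5.8 microM final).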
Sfp inh = qHTS Assay for Inhibitors of Bacillus subtilis Sfp phosphopantetheinyl transferase (PPTase); 4'-phosphopantetheinyl transferase ffp (Bacillus subtilis), Q9F4F7; Biochemical Sfp PPTase activity, qHTS; Potency, µM, for the others: largest response in the series, negative = inhibition, most hits filed as inhibitors; hit rate 3.5% among 310,000; AID 1490, 2009;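 note: the enzyme is Sfp with the accession as filed and its product quenches rhodamine fluorescence; 0% = enzyme reaction without inhibitor and -100% = no enzyme wells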
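With Hepes-Na pH 7.6 buffer containing 10 mM MgCl2, Sfp (15 nM) modified BHQ-2-YbbR (12.5 uM) using rhodamine-CoA (5 uM). Two reads 30 minutes apart at 525/598 nm yielded each well's rate.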
Epigenetic reg = Quantitative High-Throughput Screen for Regulators of Epigenetic Control | Potency, µM (highest dose often 53.9 µM), inactives show at the highest dose GFP activation, usual class: activators | AID 1865, 2009 | murine LDR cells, GFP reporter derepression, 30 h | hit rate 0.2% among 280,000; note: % of control where 0% means no effect; nearly all actives have a fitted effect of over 60% in size
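Derepression of a silenced CMV-GFP reporter in murine LDR cells is scored by enumerating GFP-positive cells with a laser-scanning microplate cytometer after 30 hours of treatment at 37 C.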
* = called active by the depositor; ? = inconclusive; / = no result shown; [ ] = dose if it differs, or a comment. An excerpt weighted towards active compounds, which were near 8.1% of everything screened. Unless noted, calls come from the whole dose curve; as a rule, active = well fitted curve in the direction sought with a large enough effect; inconclusive = small, poorly fitted or top-dose-only effect, or another doubt; inactive = no such curve, though single readings can be large; an effect the other way counts as inactive or inconclusive. Potency is the fitted concentration of half-maximal effect.

SMILES | RORgamma inh | Gal4-VP16 FLuc | PINK1 modulator | ClpP mod | Sfp inh | Epigenetic reg
Cc1cc(S(=O)(=O)N2CCOCC2)ccc1OCC(=O)Nc1ccc(F)c(Cl)c1 | ? | -14.7% | 5.9% | / | 19.2% | /
C=CCn1c(-c2cccc(Cl)c2)n[nH]c1=S | 3.98µM* | 7.08µM* | 0.4% | -14.7% | 9.3% | 0.0%
CCCOc1ccc(Cc2c(Cl)nc(SC)nc2N(C)C)cc1 | ? | 5.01µM* | 5.9% | / | -10.5% | 0.0%
CCOc1ccc(C2=NC(c3ccncc3)=Nc3ccc(C)cc3N2)cc1OCC | / | / | 5.7% | -1.2% | / | 2.4%
CC1=C(/C=C/C(C)=C/C=C/C(C)=C/C(=O)O)C(C)(C)CCC1O (stereo unspecified) | / | / | / | / | 4.5% | 1.0%
COc1ccc(Cn2c(=O)c3oc4ccccc4c3n(Cc3cccc(C)c3)c2=O)cc1 | / | / | -0.1% | -11.0% | / | -2.1%
CC1=NN(c2nc(C)cc(C)n2)C(=O)C1CCC(C)C (stereo unspecified) | 2µM* | 7.94µM* | ? | -0.5% | 5.1% | -0.4%
CC(C)OC(=O)CSc1nnc(-c2ccc(C(C)(C)C)cc2)n1N | ? | ? | 1.8% | -2.4% | 15.8µM* | 0.9%
COc1ccc(Cn2c(-c3ccc(C)cc3)c[n+]3ccccc23)cc1 | 11.1% | 17.8µM* | 11.3% | / | 6.9% | 1.0%
CN1CCc2c(sc3c2C(=O)NC(c2ccc(-c4cccc(Cl)c4)o2)N3)C1 (stereo unspecified) | 7.6% | 2.9% | ? | 3.6% | 50.1µM* | ?
COc1ccc(OCC(=O)N/N=C2\CCCc3ccccc32)cc1 | ? | -4.5% | 1.3% | 0.6% | ? | -0.9%
Cc1ccc2c(C)cc[n+](CCCS(=O)(=O)[O-])c2c1 | -14.5% | -4.7% | 0.2% | -27.3% | 17.4% | 0.0%
CCOc1cc(C2CC(=O)NC3=C2C(=O)C(C(=O)OC)C(C)C3)cc(Br)c1O (stereo unspecified) | ? | 1.0% | 4.9% | 0.3% | 50.1µM* | -1.1%
Cc1cccc(-n2c(N)c(-c3nc4ccccc4n3C)c3nc4ccccc4nc32)c1 | 2.82µM* | 5.01µM* | ? | 7.8% | 25.3% | 6.2%
CCN(CC)CCNc1nc(-n2nc(C)cc2C)nc2sc3c(c12)CC(C)(C)OC3 | 2.24µM* | ? | 1.5% | 1.1% | 4.6% | 0.0%
Cc1ccccc1Cc1nc2cccnc2n1C1CCN(C(=O)CC2NC(=O)c3ccccc32)CC1 (stereo unspecified) | / | / | 0.6% | / | / | /
COc1ccc(C(CC(=O)Nc2cc(OC)c(OC)c(OC)c2)N2Cc3ccccc3C2=O)cc1 (stereo unspecified) | / | / | 0.6% | -0.8% | / | 2.2%
COc1ccccc1C1CC(=O)Nc2cc3c(cc21)OCCO3 (stereo unspecified) | -14.1% | 11.2µM* | 15.2%[38.3 µM] | 1.6% | -8.3% | 2.9%
COc1ccc(-c2cc(OC)c3ccccc3n2)cc1 | 15.8% | -2.7% | 11.1% | 20µM* | -14.4% | -0.9%
O=C(N/N=C\c1cccc(OC(=O)c2ccco2)c1)c1ccc2c(c1)OCO2 | 14.1µM* | 6.31µM* | 11.4% | -2.6% | 5.4% | 1.0%
CCOc1ccc(-c2cc(C(=O)N3CCN(c4ccccn4)CC3)c3ccccc3n2)cc1 | 1.4% | -23.4% | ? | 3.7% | ? | 0.0%
Cc1cc2cc(CN(Cc3ccco3)C(=S)NCC3CCCO3)c(=O)[nH]c2cc1C (stereo unspecified) | ? | ? | 1.9% | -22.3% | 50.1µM* | -3.2%
O=Cc1sc(=O)n(Cc2cccc(C(=O)O)c2)c1Cl | 7.9% | ? | 0.3% | / | 44.7µM* | 5.3%
c1ccc(-c2nn3c(Cn4cnc5ccccc54)nnc3s2)cc1 | 0.0708µM* | 11.6%[0.365 µM] | -3.2%[38.3 µM] | -1.3% | 10µM* | -7.3%
COc1ccc(OC)c(CNS(=O)(=O)c2ccc(-c3cc(C(F)(F)F)on3)s2)c1 | / | / | 1.3% | 0.2% | / | -3.6%
SMILES | RORgamma inh | Gal4-VP16 FLuc | PINK1 modulator | ClpP mod | Sfp inh | Epigenetic reg
O=C(NCCCN1CCOCC1)c1ccc2c(=O)n(Cc3ccc(Cl)cc3)c(=S)[nH]c2c1 | 11.2µM* | ? | 4.7% | -1.4% | -11.1% | /
Cc1ccc(CCNC(=O)c2cc3sccc3n2Cc2ccc(Cl)cc2)cc1 | / | / | 8.4% | ? | / | 2.1%
O=C(NCCc1ccc(Cl)cc1)c1cnc2sc(N3CCCCC3)nn2c1=O | / | / | 1.6% | -9.4% | / | -2.4%
O=C(Nc1nc2ccccc2[nH]1)c1cccc(Br)c1 | 2.24µM* | 5.01µM* | 13.2% | / | 11.7% | /
Cc1cc(C)nc(N2N=C(C(C)(C)C)CC2=O)n1 | ? | -27.9% | ? | 1.3% | -9.9% | -8.5%
c1ccc2c(c1)CCCN2 | / | / | / | -1.0% | / | /
CCN(CC)c1ccc(C2CC(=O)Nc3cc(OC)c(OC)cc32)cc1 (stereo unspecified) | 17.4% | 3.0% | -2.4% | 1.3% | 2.1% | 0.1%
COc1ccc(C2CC(c3cccs3)=NN2C(=O)CSc2nc3ccccc3o2)cc1 (stereo unspecified) | -17.6% | -2.5% | -0.8% | 31.6µM* | 12.0% | -0.9%
CCOc1ccc(C(=O)NC(=S)Nc2ccccc2N2CCCCC2)cc1[N+](=O)[O-] | ? | 0.501µM* | 1.1% | -5.3% | 16.6% | -1.1%
CN1c2ccc(Cl)cc2-c2nc(SCC(=O)NCc3ccc(F)cc3)ncc2S1(=O)=O | / | / | 2.1% | -18.4% | / | ?
Cn1c(Cn2nnc(-c3ccccc3)n2)nnc1SCc1ccccc1Cl | 6.0% | 11.2µM* | -2.7%[38.3 µM] | -0.1% | 5.2% | 0.1%
O=C(Nc1cccc(N2CCC(NCc3cnn(-c4ccccc4)n3)CC2)c1)c1cccnc1 | / | / | -0.6% | / | / | /
COc1cc(-c2nn3c(COc4ccccc4)nnc3s2)cc(OC)c1OC | -2.4%[10 µM] | -4.2% | 2.5% | -14.6% | 56.2µM* | -3.2%
O=C(NCc1ccco1)c1ccc2nc3sc4c(c3c(=O)n2c1)CCCC4 | 4.47µM* | ? | / | / | 10µM* | ?
Cc1ccc(S(=O)(=O)Nn2c(C)ccc2C)cc1 | -41.9% | 16.6% | -1.2% | -1.8% | 56.2µM* | -1.0%
Cc1cc(Cl)ccc1NS(=O)(=O)c1c(C(=O)N2CCC(C)CC2)c(C)n(C)c1C | / | / | 0.3% | -3.4% | / | -3.3%
CN1CCN(CC(=O)Nc2ccccc2Sc2ccccc2)CC1 | -12.3% | 4.0% | -1.7% | / | 79.4µM* | -1.2%
O=c1cc(-c2cccc(F)c2)oc2ccccc12 | / | / | -2.6% | / | / | /
